Common to all, as to design: scale not given: direction of the effect not stated beside the values
Experiment [1] has as its target Protein translocase subunit SecA (Escherichia coli (strain K12)) (UniProt P10408). Nature of the experiment: Assay to Identify E. coli SecA ATPase Inhibitors. The class given is functional. The conditions noted are these: 30 µM.
Experiment [2] deals with T1, Ubiquitin-activating enzyme e1, putative (Leishmania donovani (strain BPK282A1)) (UniProt E9BSI1).
T1 sequence (whole entry): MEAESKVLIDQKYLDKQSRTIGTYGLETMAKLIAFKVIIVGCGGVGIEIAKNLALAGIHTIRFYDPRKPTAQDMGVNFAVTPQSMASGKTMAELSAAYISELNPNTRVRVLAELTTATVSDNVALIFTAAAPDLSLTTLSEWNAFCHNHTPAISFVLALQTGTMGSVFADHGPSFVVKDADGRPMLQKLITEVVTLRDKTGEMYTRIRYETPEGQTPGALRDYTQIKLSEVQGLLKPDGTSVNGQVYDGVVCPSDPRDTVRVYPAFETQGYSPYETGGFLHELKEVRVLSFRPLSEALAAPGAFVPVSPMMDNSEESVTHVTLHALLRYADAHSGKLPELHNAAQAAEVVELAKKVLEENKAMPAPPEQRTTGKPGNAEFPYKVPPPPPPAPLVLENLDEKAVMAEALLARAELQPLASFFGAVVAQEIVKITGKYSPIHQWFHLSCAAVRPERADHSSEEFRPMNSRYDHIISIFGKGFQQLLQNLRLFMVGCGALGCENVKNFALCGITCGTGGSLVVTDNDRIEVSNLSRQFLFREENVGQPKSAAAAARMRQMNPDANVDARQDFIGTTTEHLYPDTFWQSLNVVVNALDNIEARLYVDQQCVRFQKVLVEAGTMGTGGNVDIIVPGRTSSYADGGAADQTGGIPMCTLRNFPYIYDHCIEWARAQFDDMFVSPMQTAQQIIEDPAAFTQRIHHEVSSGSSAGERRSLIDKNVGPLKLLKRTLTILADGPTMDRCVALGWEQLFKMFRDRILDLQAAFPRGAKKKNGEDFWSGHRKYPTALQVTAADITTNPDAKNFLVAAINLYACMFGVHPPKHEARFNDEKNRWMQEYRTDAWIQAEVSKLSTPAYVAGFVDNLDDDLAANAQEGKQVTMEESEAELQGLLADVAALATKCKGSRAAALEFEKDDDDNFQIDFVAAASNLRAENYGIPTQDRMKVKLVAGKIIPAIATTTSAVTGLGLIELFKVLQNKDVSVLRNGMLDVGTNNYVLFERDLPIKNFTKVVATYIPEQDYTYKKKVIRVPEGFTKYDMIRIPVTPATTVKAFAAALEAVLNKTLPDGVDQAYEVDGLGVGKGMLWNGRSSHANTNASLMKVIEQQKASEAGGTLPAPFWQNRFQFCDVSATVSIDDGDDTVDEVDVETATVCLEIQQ
Put plainly: Leishmania donovani Ubiquitin Activating Enzyme (LdE1). As to conditions: 30 µM. The class given is functional.

In experiment [3] the target is T2, Aspartate--tRNA(Asp/Asn) ligase (Mycobacterium tuberculosis (strain ATCC 25618 / H37Rv)) (UniProt P9WFW3). Note: in the data most compounds retested in dose-response had high values.
T2 sequence (whole entry): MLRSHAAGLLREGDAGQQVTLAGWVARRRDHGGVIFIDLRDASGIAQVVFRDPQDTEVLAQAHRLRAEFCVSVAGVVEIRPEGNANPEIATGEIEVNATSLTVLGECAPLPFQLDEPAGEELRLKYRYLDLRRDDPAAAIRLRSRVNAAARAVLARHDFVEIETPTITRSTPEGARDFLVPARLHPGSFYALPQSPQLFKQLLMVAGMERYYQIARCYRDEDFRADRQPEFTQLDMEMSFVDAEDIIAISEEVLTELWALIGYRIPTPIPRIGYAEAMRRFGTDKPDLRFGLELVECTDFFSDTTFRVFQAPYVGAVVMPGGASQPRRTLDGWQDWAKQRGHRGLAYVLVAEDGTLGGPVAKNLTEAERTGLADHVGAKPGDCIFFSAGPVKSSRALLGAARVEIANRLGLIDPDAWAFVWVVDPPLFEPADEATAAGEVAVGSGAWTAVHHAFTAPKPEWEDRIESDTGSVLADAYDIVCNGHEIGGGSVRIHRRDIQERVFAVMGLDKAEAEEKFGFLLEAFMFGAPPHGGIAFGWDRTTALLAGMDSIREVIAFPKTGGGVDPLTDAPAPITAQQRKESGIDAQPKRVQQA
Nature of the experiment: Assay for Asp RNA synthetase-1 from Mycobacterium tuberculosis. The class given is functional. As to conditions: 30 µM.

Experiment [4] deals with AMP-activated protein kinase, AMPK (Homo sapiens) (UniProt P54646+O43741+P54619+Q9UGJ0+Q9Y478+Q13131+Q9UGI9). Nature of the experiment: AMP-dependent Kinase enzyme assay. An in vitro enzyme assay that detects ADP turnover that is directly proportional to AMPK activity. This uses naive AMPK that is activated during the assay with MK-8722. The class given is functional. The conditions noted are these: 30 µM.

For experiment [5], the target named is Sialic acid-binding Ig-like lectin 9 (Homo sapiens) (UniProt Q9Y336). Put plainly: Hs-Siglec9 ALPHAscreen SOP 20170721. The conditions noted are these: 10 µM. (In general: Bead proximity is the source of the signal in Alpha formats.)
Experiment [6] has as its system Trypanosoma cruzi. Nature of the experiment: Trypanosoma cruzi phosphomannomutase and mannose-1-phosphate guanylyltransferase assay. The class given is functional. The conditions noted are these: 10 µM.
For experiment [7], the target named is T3, Arginase-2, mitochondrial (Homo sapiens) (UniProt P78540).
T3 sequence (whole entry): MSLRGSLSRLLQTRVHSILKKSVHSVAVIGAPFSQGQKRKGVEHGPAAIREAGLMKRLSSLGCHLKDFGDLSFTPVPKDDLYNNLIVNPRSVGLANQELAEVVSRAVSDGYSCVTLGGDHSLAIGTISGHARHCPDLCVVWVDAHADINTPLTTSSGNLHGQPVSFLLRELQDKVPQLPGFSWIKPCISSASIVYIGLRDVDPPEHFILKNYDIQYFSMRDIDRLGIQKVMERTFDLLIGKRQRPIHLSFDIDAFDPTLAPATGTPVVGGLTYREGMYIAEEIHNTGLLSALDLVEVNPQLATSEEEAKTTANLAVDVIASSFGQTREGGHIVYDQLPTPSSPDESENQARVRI
Put plainly: in vitro enzyme assay to detect the production of urea directly proportional to the activity of Arginase II. Note: in the data most compounds retested in dose-response had high values. The class given is functional. As to conditions: 33.3 µM.

The target of experiment [8] is T4, Proteasome subunit beta (Trypanosoma cruzi) (UniProt O96673).
T4 sequence (whole entry): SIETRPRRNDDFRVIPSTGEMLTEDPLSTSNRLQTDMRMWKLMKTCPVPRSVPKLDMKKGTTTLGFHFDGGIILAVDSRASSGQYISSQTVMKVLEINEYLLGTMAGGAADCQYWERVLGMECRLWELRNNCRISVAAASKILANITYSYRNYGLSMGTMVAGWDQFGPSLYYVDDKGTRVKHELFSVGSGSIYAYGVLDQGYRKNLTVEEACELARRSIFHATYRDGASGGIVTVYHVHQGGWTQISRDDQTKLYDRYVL
Put plainly: Trypanosoma cruzi proteasome chymotrypsin-like activity (TcProtChymo) assay. Note: in the data most compounds retested in dose-response had high values. The conditions noted are these: 9.37 µM. Format: functional.

Experiment [9] is filed under the species Homo sapiens. Put plainly: To identify inhibition of the IFN signalling (Jak-Stat) pathway via expression of an eGFP reporter gene under the control of an IFN-stimulated response element (ISRE) containing MxA promoter. The class given is functional. The conditions noted are these: 30 µM.
Experiment [10] addresses Shiga toxin 2 (Escherichia coli O157:H7) (UniProt P09385+P09386). Nature of the experiment: E. coli 0.157:H7 Shiga Toxin SOP - stx2 screening assay. The conditions noted are these: 30 µM. Format: functional.
The target of experiment [11] is T5, Tyrosyl-tRNA synthetase, putative (Trypanosoma cruzi (strain CL Brener)) (UniProt Q4DSP6).
T5 sequence (whole entry): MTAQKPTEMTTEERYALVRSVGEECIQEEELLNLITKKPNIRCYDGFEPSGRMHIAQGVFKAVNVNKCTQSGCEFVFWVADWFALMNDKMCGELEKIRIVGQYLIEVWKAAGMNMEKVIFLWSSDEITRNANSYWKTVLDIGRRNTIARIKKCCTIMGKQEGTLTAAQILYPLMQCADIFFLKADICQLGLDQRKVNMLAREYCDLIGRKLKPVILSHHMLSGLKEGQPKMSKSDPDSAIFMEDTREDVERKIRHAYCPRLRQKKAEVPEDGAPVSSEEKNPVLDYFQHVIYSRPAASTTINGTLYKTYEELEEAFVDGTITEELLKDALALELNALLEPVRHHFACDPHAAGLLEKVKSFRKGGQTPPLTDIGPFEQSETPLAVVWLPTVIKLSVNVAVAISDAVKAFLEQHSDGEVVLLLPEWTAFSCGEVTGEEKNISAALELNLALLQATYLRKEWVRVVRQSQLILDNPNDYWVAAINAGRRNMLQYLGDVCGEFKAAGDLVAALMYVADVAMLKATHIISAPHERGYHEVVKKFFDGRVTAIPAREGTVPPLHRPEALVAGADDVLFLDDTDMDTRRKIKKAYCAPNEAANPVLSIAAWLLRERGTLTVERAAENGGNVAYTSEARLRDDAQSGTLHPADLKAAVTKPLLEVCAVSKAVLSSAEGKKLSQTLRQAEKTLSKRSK
Nature of the experiment: Trypanosoma cruzi tyrosyl tRNA synthetase (TcYRS) _High Tyrosine SOP. Note: in the data most compounds retested in dose-response had high values. The conditions noted are these: 30 µM. Format: functional.

The target of experiment [12] is T5, Tyrosyl-tRNA synthetase, putative (Trypanosoma cruzi (strain CL Brener)). Nature of the experiment: Trypanosoma cruzi tyrosyl tRNA synthetase (TcYRS) SOP. The class given is functional. The conditions noted are these: 30 µM.
Experiment [13] deals with Chromo domain-containing protein 1 (Saccharomyces cerevisiae (strain ATCC 204508 / S288c) (Baker's yeast)) (UniProt P32657). Put plainly: ScCHD-1 Enzyme Inhibition Assay. Note: in the data most compounds retested in dose-response had high values. As to conditions: 30 µM. The class given is functional.

For some assays here: Results with a measured potency or affinity are listed apart.

Sequence of Protein translocase subunit SecA (Escherichia coli (strain K12)) (P10408 whole entry): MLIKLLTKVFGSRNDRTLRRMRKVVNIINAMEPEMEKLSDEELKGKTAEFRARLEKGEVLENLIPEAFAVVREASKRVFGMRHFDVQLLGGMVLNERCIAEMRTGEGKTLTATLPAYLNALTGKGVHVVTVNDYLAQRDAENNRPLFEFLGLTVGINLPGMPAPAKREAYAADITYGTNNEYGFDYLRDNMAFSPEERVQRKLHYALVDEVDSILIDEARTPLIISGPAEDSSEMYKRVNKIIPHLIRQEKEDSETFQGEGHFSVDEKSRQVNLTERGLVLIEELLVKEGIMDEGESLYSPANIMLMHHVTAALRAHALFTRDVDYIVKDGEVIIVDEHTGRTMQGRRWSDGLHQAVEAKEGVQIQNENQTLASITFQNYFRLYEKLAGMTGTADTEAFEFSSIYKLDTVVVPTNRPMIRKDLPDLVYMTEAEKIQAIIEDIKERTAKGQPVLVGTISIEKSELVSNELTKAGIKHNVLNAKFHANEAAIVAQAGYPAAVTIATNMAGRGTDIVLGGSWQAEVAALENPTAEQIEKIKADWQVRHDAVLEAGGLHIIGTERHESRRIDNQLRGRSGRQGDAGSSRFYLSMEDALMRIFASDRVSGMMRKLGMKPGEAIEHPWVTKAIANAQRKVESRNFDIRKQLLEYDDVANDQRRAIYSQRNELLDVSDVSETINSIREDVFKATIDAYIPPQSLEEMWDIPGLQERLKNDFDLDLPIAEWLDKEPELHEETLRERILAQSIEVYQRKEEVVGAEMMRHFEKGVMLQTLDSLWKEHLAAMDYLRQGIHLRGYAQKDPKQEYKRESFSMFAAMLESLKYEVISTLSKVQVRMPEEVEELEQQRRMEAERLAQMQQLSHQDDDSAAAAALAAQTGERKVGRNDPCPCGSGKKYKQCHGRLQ
Sequence of Sialic acid-binding Ig-like lectin 9 (Homo sapiens) (Q9Y336 whole entry): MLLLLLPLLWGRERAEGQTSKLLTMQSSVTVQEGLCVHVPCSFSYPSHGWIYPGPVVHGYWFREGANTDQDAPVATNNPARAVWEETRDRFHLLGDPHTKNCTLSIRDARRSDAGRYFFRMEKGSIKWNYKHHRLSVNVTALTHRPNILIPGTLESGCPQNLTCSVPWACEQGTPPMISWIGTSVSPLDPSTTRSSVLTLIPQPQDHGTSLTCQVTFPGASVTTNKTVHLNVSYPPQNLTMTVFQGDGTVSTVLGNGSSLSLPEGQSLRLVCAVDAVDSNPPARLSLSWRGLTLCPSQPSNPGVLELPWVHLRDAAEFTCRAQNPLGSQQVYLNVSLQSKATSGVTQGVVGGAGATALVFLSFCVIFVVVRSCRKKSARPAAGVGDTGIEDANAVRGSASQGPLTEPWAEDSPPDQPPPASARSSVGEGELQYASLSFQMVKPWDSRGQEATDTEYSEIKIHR
Sequence of Chromo domain-containing protein 1 (Saccharomyces cerevisiae (strain ATCC 204508 / S288c) (Baker's yeast)) (P32657 whole entry, the tested form may be a part): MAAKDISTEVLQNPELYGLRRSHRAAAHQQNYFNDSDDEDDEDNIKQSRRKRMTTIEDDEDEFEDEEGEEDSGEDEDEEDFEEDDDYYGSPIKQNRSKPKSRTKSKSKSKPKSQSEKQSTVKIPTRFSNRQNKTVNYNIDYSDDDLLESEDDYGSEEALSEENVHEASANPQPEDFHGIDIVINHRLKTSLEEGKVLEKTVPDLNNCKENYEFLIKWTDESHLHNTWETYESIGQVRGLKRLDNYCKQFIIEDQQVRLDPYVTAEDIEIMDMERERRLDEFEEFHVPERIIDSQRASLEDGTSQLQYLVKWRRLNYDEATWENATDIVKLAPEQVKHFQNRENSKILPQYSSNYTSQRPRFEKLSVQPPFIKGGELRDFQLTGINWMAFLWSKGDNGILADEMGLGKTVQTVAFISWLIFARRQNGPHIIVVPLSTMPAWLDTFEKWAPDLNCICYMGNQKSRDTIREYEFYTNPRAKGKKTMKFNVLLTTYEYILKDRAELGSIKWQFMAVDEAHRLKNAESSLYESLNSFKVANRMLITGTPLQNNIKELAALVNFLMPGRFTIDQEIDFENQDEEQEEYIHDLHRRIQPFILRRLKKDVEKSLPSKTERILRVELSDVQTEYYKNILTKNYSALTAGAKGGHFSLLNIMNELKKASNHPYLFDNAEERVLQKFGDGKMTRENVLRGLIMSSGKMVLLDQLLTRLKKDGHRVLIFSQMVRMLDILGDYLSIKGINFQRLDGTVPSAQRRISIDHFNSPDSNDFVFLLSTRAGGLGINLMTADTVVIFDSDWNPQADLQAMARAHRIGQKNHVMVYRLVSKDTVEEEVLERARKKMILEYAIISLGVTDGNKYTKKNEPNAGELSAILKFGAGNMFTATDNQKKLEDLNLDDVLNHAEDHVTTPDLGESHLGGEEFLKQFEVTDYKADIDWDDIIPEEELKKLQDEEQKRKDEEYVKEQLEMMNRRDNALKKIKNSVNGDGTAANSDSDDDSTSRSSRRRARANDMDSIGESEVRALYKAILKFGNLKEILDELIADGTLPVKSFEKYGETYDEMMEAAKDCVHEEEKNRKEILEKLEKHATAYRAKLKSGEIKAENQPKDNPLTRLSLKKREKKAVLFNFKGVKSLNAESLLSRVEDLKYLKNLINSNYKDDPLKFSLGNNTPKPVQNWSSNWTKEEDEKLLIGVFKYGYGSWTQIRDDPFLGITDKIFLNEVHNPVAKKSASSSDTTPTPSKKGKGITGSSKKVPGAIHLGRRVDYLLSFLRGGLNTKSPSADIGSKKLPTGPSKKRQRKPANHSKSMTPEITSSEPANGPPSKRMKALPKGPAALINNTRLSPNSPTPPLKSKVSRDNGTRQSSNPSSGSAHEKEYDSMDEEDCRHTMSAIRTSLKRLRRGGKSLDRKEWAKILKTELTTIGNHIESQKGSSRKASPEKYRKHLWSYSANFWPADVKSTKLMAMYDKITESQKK

Turning to `O=C(Nc1cccnc1)[C@H]1COC[C@H]2CN(C3CCCC3)C[C@H]21`, the Percent Effect in [1] is -5.23%; in experiment [2], 8.11%; in experiment [3] it was 5.33%; in experiment [4], 1.79%; in [5] it was 1.44%; in experiment [6], 2.15%. The Percent Effect was 3.33% in [7]; 10.2% in experiment [8]; -5.51% in experiment [9]; -10.3% in experiment [10]; 4.95% in experiment [11]; 11% in [12]. Further, in [13], the Percent Effect is -4.54%.

For the molecule `O=C(Cc1cccs1)N1C[C@@H]2OCCN(CC3CCCC3)[C@@H]2C1`, the Percent Effect was -3.05% in experiment [1]; 11% in [2]; -2.94% in [3]; -0.507% in experiment [4]; 19.2% in experiment [5]; 1.59% in experiment [6]. Also, the Percent Effect in experiment [7] was -6.79%; in [8] it was 4.37%; in experiment [9], -10.9%; in experiment [10], 13.2%; in experiment [11], 4.17%; in experiment [12] it was 6.17%. Also, the Percent Effect in experiment [13] is -1.65%.

For the molecule `O=C(c1cc(-n2cnnn2)ccc1Cl)N1CCC2(CC1)OCCO2`, the Percent Effect in [1] is -3.84%; in [2], 5.26%; in [3] it was 0.24%; in [4], 3.99%; in [5], 7.5%; in experiment [6], -3.21%. Further, the Percent Effect in [7] is -3.55%; in experiment [8], 8.53%; in [9] it was 7.36%; in [10], -4.29%; in [11] it was 3.19%; in experiment [12], 5.2%. In addition, in experiment [13], the Percent Effect is -4.14%.

In the case of `CC(C)c1nc(N2CCN3CCCC3C2)c2cnn(C)c2n1` (stereo not given), the Percent Effect in experiment [1] was -0.588%; in experiment [2], 8.22%; in experiment [3] it was 4.74%; in experiment [4], -0.789%; in [5], 7.41%; in experiment [6], 1.98%. The Percent Effect in experiment [7] was -6.79%; in experiment [8], 8.82%; in [9], -37.1%; in experiment [10], -16.2%; in [11], 8.33%; in experiment [12], 16.1%. Moreover, the Percent Effect in experiment [13] was -6.37%.

Turning to `CN(C)C(=O)CN1CCN(C(=O)Cc2csc(-c3ncccn3)n2)CC1`, the Percent Effect is -3.23% in experiment [1]; 13.2% in experiment [2]; -1.92% in experiment [3]; -1.28% in [4]; 12% in experiment [5]; -3.19% in experiment [6]. The Percent Effect in experiment [7] worked out at 1.92%; in experiment [8], 8.69%; in [9], 23.7%; in experiment [10] it was 30%; in [11] it was 5.39%; in experiment [12], 9.76%. For the same molecule, the Percent Effect in experiment [13] was -7.21%.

The values above are taken from ChEMBL document CHEMBL3988442, “University of Dundee, Small-Polar-MMV Screening Library” (2021).
